The values below come from PubChem BioAssay.

The nature of assay [1]: reduced viability of SK-BR-3 breast cancer cells – cell-based, 24 h, human, pilot screen (AID 572;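 active = viability at or below 10% of carrier control in both of two separate runs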;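 note: compound exposure lasted between 18 and 24 h rather than exactly 24 h; 100% = carrier-treated control wells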). The settings on record: SK-BR-3 viability, CellTiter-Glo luminescence, at 10 µM, stronger effect = lower value. On the technique in general: In ATP-based viability assays light output follows the ATP content of the culture.
Assay [2] can be described thus: HUVEC growth inhibition – cell-based, human, primary screen (AID 575;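 active = viability at or below 30% in both replicate assays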;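 note: 100% = median of untreated cell wells with 0.1% DMSO on each plate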). The settings on record: HUVEC proliferation, CellTiter-Glo luminescence, 72 h; at 10 µM; stronger effect = lower value.
Assay [3] in a line: H69AR cell proliferation blockers – human, duplicate replicates, primary screen (AID 580;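 active = viability at or under a set limit in both replicates, limit being median viability minus 3 SD, cut at about 48% in these data, passing the limit was not always enough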;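 note: 100% = mean luminescence of untreated wells and 0% = no signal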). The settings on record: H69AR lung tumor cells viability, ATP luminescence, 72 h; at 10 µM; stronger effect = lower value.
Assay [4] in a line: MRP1 drug-resistance reversers in H69AR cells – cell-based, doxorubicin co-treatment, pilot screen (AID 601;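 active = viability loss from added drug above about 55%, and viability with drug at most 40%, in both replicates, limit read from the data, passing the limit was not always enough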). The settings on record: CellTiter-Glo, 72 h, at 10 µM; for differential viability (reversal): stronger effect = higher value.
Assay [5] in a line: yeast transport mutant growth inhibition pilot in 384-well plates, post-Golgi transport modulator project (AID 636; in the data active = inhibition above about 31%). The settings on record: absorbance 615 nm, about 18 h, stronger effect = higher value.
Assay [6] can be described thus: growth suppression of yeast trafficking mutant, preliminary HTS, modulators of trafficking downstream of Golgi apparatus project, 1536-format plate, OD 615 nm (AID 637; in the data active = inhibition above about 30%). The settings on record: yeast transport mutant growth, absorbance 615 nm, 18 h; stronger effect = higher value.
Assay [7] in a line: S. cerevisiae growth inhibition in permissive medium (OD615), pilot counter-assay for S. cerevisiae lifespan shortening project, permissive growth control (AID 705;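 active = growth inhibition above 25% in both replicates, a cutoff set 3 SD above the mean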). The settings on record: OD615, 24 h, at 10 µM, stronger effect = higher value.
Assay [8] can be described thus: S. cerevisiae growth inhibition in restrictive medium, OD615, pilot screen, restrictive growth control, yeast lifespan reduction project (AID 706;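 active = growth inhibition above a set limit, 3 SD over mean compound inhibition, in both replicates, cut at about 43% in these data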;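 note: modified DeaD lifespan yeast strain shifted to restrictive glucose medium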). The settings on record: OD615, 48 h, at 10 µM, stronger effect = higher value.
A short description of assay [9]: doxorubicin toxicity protection in MRP-1 cells – H69AR cells, CellTiter-Glo, duplicate, MRP-1 activator project, pilot screen (AID 807;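 active = viability increase at or above a cutoff of the median across tested compounds plus 3 SD, cut at about 8.5% in these data, passing the limit was not always enough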;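 note: compound pretreatment 18-22 h then 72 h combined with doxorubicin; 0% = doxorubicin alone and 100% = vehicle without doxorubicin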). The settings on record: H69AR viability with doxorubicin, CellTiter-Glo luminescence; at 10 µM; stronger effect = higher value.
Assay [10] is described as follows: viability of HCT116 without oncogenic beta-catenin – human colon tumor cells, pilot screen (AID 823;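 active = cell viability at or below a set limit in both duplicate runs, the limit being the all-compound median minus 4 SD, cut at about 23% in these data, passing the limit was not always enough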;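 note: 0% = wells killed by 20 µM Hyamine and 100% = untreated DMSO cell wells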). The settings on record: HCT116 beta-catenin knockout viability, CellTiter-Glo, 60 h; at 10 µM; stronger effect = lower value.
A short description of assay [11]: viability of PTEN-null HCT116 cells – cell-based, HCT116 clonal line, CellTiter-Glo, pilot screen (AID 824;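 active = viability at or below 27.92% in each of two runs, the all-compound median minus 4 SD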;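 note: 0% = 20 µM Hyamine control and 100% = vehicle cell control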). The settings on record: HCT116 PTEN-deleted viability, 60 h, at 10 µM, stronger effect = lower value.
A short description of assay [12]: RAM pathway blockade in budding yeast – dse1pr::URA3 reporter, 5-FOA selection, pilot screen (AID 869;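 active = inhibition over a set limit, the all-compound mean plus 3 SD, in both replicate runs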;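 note: 0% = DMSO wells with no growth and 100% = 10 µM 1-NA-PP1 with full growth; RAM network block rescues cells from 5-FOA so hits raise OD615 growth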). The settings on record: S. cerevisiae dse1pr::URA3 5-FOA growth, OD615, 2 d; at 10 µM; stronger effect = higher value; strain carries analog-sensitive mutant Cbk1 kinase.
Assay [13] can be described thus: RAM signaling pathway blockade in yeast – S. cerevisiae, Pdr1DBD-CYC8 efflux-inhibited sensitized strain, primary screen (AID 1298).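 Note: 0% = DMSO untreated cells without growth and 100% = 10 µM 1-NA-PP1 full growth; higher means more yeast growth rescued from 5-FOA killing.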 The settings on record: S. cerevisiae cbk1-as DSE1-URA3 strain, 5-FOA growth OD615, 2 d; at 50 µM; stronger effect = higher value.
[14] abbreviates: H69AR cells + 2 uM doxorubicin, measured here: viability with 2 uM doxorubicin, stronger effect = lower value.
Where [15] appears, read: H69AR cells, compound alone cytotoxicity.

SMILES strings stand for the structures. Records with an inconclusive call do not appear. The source made the active and inactive calls.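 Rule for the calls, unless noted: active = RAM network inhibition above 8.4% in each of two replicates, 3 SD over the compound average; inconclusive = above 8.4% inhibition in only one replicate; inactive = 8.4% inhibition or less in each replicate.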

A word on the viability: it is a read-out of living cells in per cent, often relative to untreated cells. For orientation: inhibition means the change of the read-out against control, counted positive when it falls.

As to `Clc1cccc(-c2nnc(-c3ccccc3)o2)c1`, the viability in [1] is 57% (inactive); in assay [2], 78.7% (inactive); in assay [3], 76.7% (inactive); in assay [4] (setting [14]), 80.7%; in assay [4] (setting [15]), 76.7%; in assay [10], 4.61% (active). In addition, in [11], the viability is 21.4% (active). Also, the differential viability (reversal) in [4] (H69AR cells + 2 uM doxorubicin) was -4.06% (inactive). In addition, the inhibition is -8.92% (inactive) in assay [5], 0.82% (inactive) in [6] and 1.33% (inactive) in assay [12]. The growth inhibition in assay [7] was 8.84% (inactive); in assay [8], 3.85% (inactive). For the same molecule, the viability increase in [9] was -6.09% (inactive). Besides, the RAM network inhibition in assay [13] is 0.25% (inactive).

Consider `O=C(CSc1nnnn1-c1ccccc1)Nc1ccc(Cl)cc1`, for which the viability in assay [1] is 100% (inactive); in assay [2], 99.1% (inactive); in assay [3], 89.7% (inactive); in assay [4] (setting [14]), 83.2%; in assay [4] (setting [15]), 89.7%; in assay [10] it was 74% (inactive). In assay [11], the viability was 76.8% (inactive). The differential viability (reversal) in assay [4] (H69AR cells + 2 uM doxorubicin) is 6.46% (inactive). Besides, the inhibition in [5] is 2.13% (inactive); in assay [6] it was 6% (inactive); in assay [12] it was 3.12% (inactive). For the same molecule, the growth inhibition was -4.88% (inactive) in assay [7] and 4.24% (inactive) in [8]. The viability increase in assay [9] is -3.86% (inactive). For the same molecule, in assay [13], the RAM network inhibition was 2.55% (inactive).

Take `Cc1ccc(C(=O)Nc2ccc(Cl)cn2)cc1S(=O)(=O)N1CCOCC1`: the viability in assay [1] is 90% (inactive); in assay [2], 78.3% (inactive); in assay [3] it was 81.5% (inactive); in [4] (setting [14]) it was 93%; in assay [4] (setting [15]), 81.5%; in assay [10], 86.4% (inactive). In assay [11], the viability is 79.9% (inactive). In addition, the differential viability (reversal) in assay [4] (H69AR cells + 2 uM doxorubicin) is -11.5% (inactive). In addition, the figures for the inhibition in [5], in assay [6] and in assay [12] were 0.39% (inactive), 5% (inactive) and 1.39% (inactive), respectively. Besides, the growth inhibition was -3.23% (inactive) in assay [7] and 0.715% (inactive) in [8]. Besides, in assay [9], the viability increase is 1.52% (inactive). Further, in [13], the RAM network inhibition is 5.97% (inactive).

With `CCOC(=O)N1CCN(C(=O)CN(C2CCCCC2)S(=O)(=O)c2ccc(F)cc2)CC1`, the viability was 113% (inactive) in assay [1]; 97.3% (inactive) in [2]; 97.7% (inactive) in assay [3]; 91.7% in [4] (setting [14]); 97.7% in assay [4] (setting [15]); 99.8% (inactive) in assay [10]. In addition, in assay [11], the viability was 103% (inactive). Also, the differential viability (reversal) in assay [4] (H69AR cells + 2 uM doxorubicin) is 5.98% (inactive). Besides, the inhibition in assay [5] is -6% (inactive); in [6], -4.36% (inactive); in assay [12] it was -0.815% (inactive). Further, the growth inhibition was -7.17% (inactive) in assay [7] and -5.59% (inactive) in assay [8]. The viability increase in [9] was 0.22% (inactive). Also, the RAM network inhibition in assay [13] was 6.62% (inactive).

Regarding `CC1CCN(c2c(NCc3ccc(C(=O)N4c5ccccc5CC4C)cc3)c(=O)c2=O)CC1` (stereo not given), the viability was 95% (inactive) in assay [1]; 70.5% (inactive) in [2]; 37.2% (active) in assay [3]; 48.7% in [4] (setting [14]); 37.2% in assay [4] (setting [15]); 72.1% (inactive) in assay [10]. In addition, in assay [11], the viability is 66.8% (inactive). The differential viability (reversal) in assay [4] (H69AR cells + 2 uM doxorubicin) is -11.5% (inactive). The inhibition in assay [5] was -0.13% (inactive); in assay [6] it was 2.33% (inactive); in assay [12] it was 2.15% (inactive). Moreover, the growth inhibition is -17.3% (inactive) in assay [7] and -17.2% (inactive) in [8]. Moreover, the viability increase in assay [9] was -7.24% (inactive). In assay [13], the RAM network inhibition is 2.31% (inactive).

As to `CCOC(=O)Nc1c(O)ccc2oc(C)c(-c3ccccc3)c12`, the viability in assay [1] was 102% (inactive); in [2] it was 68.7% (inactive); in [3] it was 99.8% (inactive); in assay [4] (setting [14]), 99.8%; in [4] (setting [15]) it was 99.8%; in assay [10], 79.4% (inactive). Moreover, in [11], the viability is 80.9% (inactive). For the same molecule, the differential viability (reversal) in [4] (H69AR cells + 2 uM doxorubicin) is 0.02% (inactive). In addition, the inhibition in assay [5] is 0.26% (inactive); in assay [6], 15.3% (inactive); in [12], 1.51% (inactive). Besides, the growth inhibition in assay [7] is -15.4% (inactive); in assay [8], -6.34% (inactive). Also, the viability increase in assay [9] is -2.89% (inactive). Moreover, in assay [13], the RAM network inhibition was 3.9% (inactive).

As for `COC(=O)c1cc(-c2ccccc2)sc1NC(=O)c1cc(C)on1`, the viability in assay [1] was 121% (inactive); in assay [2], 96.6% (inactive); in assay [3], 95.9% (inactive); in [4] (setting [14]), 90.8%; in assay [4] (setting [15]), 95.9%; in assay [10] it was 93.7% (inactive). Moreover, in [11], the viability was 84.2% (inactive). In assay [4] (H69AR cells + 2 uM doxorubicin), the differential viability (reversal) is 5.14% (inactive). Besides, the inhibition in assay [5] is -4.38% (inactive); in assay [6], -6.45% (inactive); in [12], 1.4% (inactive). Also, the growth inhibition was -0.31% (inactive) in [7] and -11.1% (inactive) in assay [8]. The viability increase in [9] was -2.24% (inactive). Also, the RAM network inhibition in assay [13] is 2.94% (inactive).

As for `COCc1cc(C)nc(Nc2ccc(C)cc2C)c1C#N`, the viability in assay [1] was 70% (inactive); in assay [2], 84.8% (inactive); in assay [3] it was 104% (inactive); in assay [4] (setting [14]), 95.1%; in assay [4] (setting [15]), 104%; in assay [10], 97.2% (inactive). Moreover, in assay [11], the viability is 90.6% (inactive). The differential viability (reversal) in [4] (H69AR cells + 2 uM doxorubicin) is 9.25% (inactive). Moreover, the figures for the inhibition in assay [5], in [6] and in [12] were -2.43% (inactive), 2.46% (inactive) and 1.15% (inactive), respectively. The growth inhibition in assay [7] was -9.57% (inactive); in assay [8], -2.85% (inactive). The viability increase in [9] is -4.12% (inactive). Also, the RAM network inhibition in [13] is 0.15% (inactive).

For `CC(=O)Nc1nnc(SCC(=O)NCC2CCCO2)s1` (stereo not given), the viability in assay [1] was 70% (inactive); in [2], 105% (inactive); in assay [3] it was 96.3% (inactive); in assay [4] (setting [14]), 92.7%; in assay [4] (setting [15]), 96.3%; in assay [10], 100% (inactive). In [11], the viability is 88.6% (inactive). Besides, the differential viability (reversal) in [4] (H69AR cells + 2 uM doxorubicin) is 3.56% (inactive). Further, the inhibition was 0.27% (inactive) in assay [5], 7.64% (inactive) in assay [6] and 0.925% (inactive) in [12]. In addition, the growth inhibition in assay [7] was -2.62% (inactive); in assay [8], 2.21% (inactive). In addition, the viability increase in assay [9] was -1.36% (inactive). Further, the RAM network inhibition in assay [13] is -0.72% (inactive).

As for `Cc1cc(C)nc(SCc2ccc3nonc3c2)n1`, the viability was 99% (inactive) in assay [1]; 89.9% (inactive) in [2]; 89.2% (inactive) in assay [3]; 73.5% in assay [4] (setting [14]); 89.2% in [4] (setting [15]); 96.3% (inactive) in assay [10]. In addition, the viability in assay [11] was 98% (inactive). Moreover, the differential viability (reversal) in assay [4] (H69AR cells + 2 uM doxorubicin) is 15.7% (inactive). For the same molecule, the inhibition was -6.53% (inactive) in assay [5], -0.18% (inactive) in assay [6] and 0.535% (inactive) in assay [12]. For the same molecule, the growth inhibition in [7] is -9.08% (inactive); in assay [8], -6.27% (inactive). In addition, the viability increase in assay [9] was -0.41% (inactive). Moreover, the RAM network inhibition in assay [13] is 3.64% (inactive).
